The values below come from PubChem BioAssay (Tox21).

Records with an inconclusive call do not appear. Values without a mark were called inactive. Active and inactive are the calls of the source. Calls follow the shape of the dose curve; as a rule, active = well fitted cell-killing curve with a large enough effect in the repeat runs; inconclusive = weak or mixed curves; inactive = flat fitted curve, though single readings scatter.
% is scaled to controls: 0 for no effect and ±100 for the full control effect.

A short description of this test: qHTS assay to identify small molecule antagonists of the TGF-beta/Smad signaling pathway - cell viability counter screen (AID 1346824). Also: nearly all actives have a fitted effect of over 50% in size. Particulars: SBE-bla HEK293T viability, CellTiter-Glo luminescence; series mostly up to 76.8 µM. The text has this: U.S. Tox21 Program National Center for Advancing Translational Sciences [NCATS] NIH Chemical Genomics Center [NCGC] U.S. Environmental Protection Agency [EPA] National Institutes of Environmental Health Sciences [NIEHS] National Toxicology Program [NTP] U.S. Food and Drug Administration [FDA] Tox21 Assay Overview: Transforming growth factor beta (TGF-beta) superfamily consists of a large number of structurally related dimeric proteins that act as hormones or local mediators in regulating a wide range of biological functions. This superfamily includes TGF-betas themselves, the bone morphogenetic proteins (BMPs) and the activins. These ligands induce oligomerization of serine/threonine receptor kinases and phosphorylate the cytoplasmic signaling molecules of Smad protein family. CellSensor SBE-bla HEK 293T cell line (Life Technologies, Carlsbad, CA), responsive to TGF-beta was used to screen Tox21 10K compound library for identification of agonists/antagonists of the Smad signaling pathway. This cell line contains a beta-lactamase reporter gene under control of the Smad binding element (SBE) stably integrated into HEK 293T cells. Also cytotoxicity of the compounds was tested in parallel by measuring the cell viability using CellTiter-Glo assay system in the same wells.
Tox21 Assay Protocol Summary: SBE-bla HEK 293T cells were dispensed at 4,000/well in 5 uL of assay medium into black wall/clear-bottom 1536-well plates using a Multidrop Combi (ThermoFisher Scientific, Waltham, MA) dispenser. After the assay plates were incubated at 37 C and 5% CO2 for an overnight, 23 nL of compounds dissolved in DMSO, positive controls or DMSO only was transferred to the assay plate by a Pintool station (Kalypsys, San Diego, CA). Compound transfer was followed by the addition of 1 uL of 0.25 ng/mL TGF-beta1 or assay buffer using two separate tips of Flying Reagent Dispenser (FRD, Aurora Discovery, San Diego, CA). The assay plates were incubated at 37 C and 5% CO2 for 5 hr. One uL of LiveBLAzer B/G FRET substrate (Life Technologies) was added using a Flying Reagent Dispenser (FRD, Aurora Discovery, San Diego, CA) and the plates were incubated at room temperature for 2 hr. Fluorescence intensity (405 nm excitation, 460 nm and 530 nm emissions) was measured using an Envision plate reader (PerkinElmer, Shelton, CT). For cytotoxicity read, 4 uL of CellTiter-Glo reagent (Promega Corporation, Madison, WI) was added to each well of the assay plates using FRD. After 30 min incubation at room temperature, the luminescence intensity was measured using ViewLux plate reader (PerkinElmer).
For orientation: In qHTS, concentration-response curves come from the screen itself.
Take `COc1ccc(NC(C)=O)cc1`: the outcome was inactive. Same read-out and setting: with `Oc1cc(O)c2c(c1)O[C@H](c1ccc(O)c(O)c1)[C@H](O)C2` the entry was “inactive”; with `Cc1cc(C)c(NC(=O)CN(CC(=O)O)CC(=O)O)c(C)c1Br`, “inactive”.

As for `CCCC(C)C(=O)O` (stereo not given), the molecule was called inactive. `COc1ccc(COC=O)cc1`: the molecule was classed as inactive.

On to `OC/C=C/c1ccccc1`, for which the call was inactive. Same read-out and setting: then `O=[N+]([O-])c1ccc(CCO)cc1`, with “inactive”; and `Nc1cc(C(Cl)=C(Cl)Cl)c(S(N)(=O)=O)cc1S(N)(=O)=O`, with “inactive”.

`COc1cc(C)cc(O)c1`: the molecule was called inactive. On to `COc1nc(C)nc(N)n1`, for which the call was inactive. On to `N#CCc1ccccc1[N+](=O)[O-]`, for which the molecule was called inactive. For `C=CC(=O)OCCCCCC`, the molecule was called inactive. In the case of `C=CCn1c(=O)n([C@@H]2O[C@H](CO)[C@@H](O)[C@H]2O)c2nc(N)[nH]c(=O)c21`, the outcome was inactive. Same read-out and setting: with `CO[Si](CCCNCCC[Si](OC)(OC)OC)(OC)OC` the entry was “inactive”; with `CC(C)CCCC(C)NCCC(C)C` (stereo not given), “inactive”; with `CCCc1ccccc1O`, “inactive”. With `C=C(C)C(=O)OCCCCCCCCCCCCCCCCCC`, the viability change, negative = cytotoxic was 11% [at 15.8 µM]. Regarding `Cc1ccccc1C(=O)O`, the molecule was called inactive. In the case of `CCN1CCN(c2cc3c(cc2F)c(=O)c(C(=O)O)cn3C2CC2)CC1`, the molecule was called inactive. With `CC(C)(O)c1ccccc1`, the molecule was called inactive.

For the molecule `C1=C\CC/C=C\CC/C=C\CC/1`, the call was inactive.

`O=C(O)c1cccc(C(=O)O)n1`: the molecule was called inactive.

As to `CCOC(=O)Cn1c(=O)sc2cccc(Cl)c21`, the result was inactive. For `COc1cccc(Br)c1`, the result was inactive. The same measure, in the same setting: then `CCCC(C)CO` (stereo not given), with “inactive”; and `OCC(CO)(CO)COCC(CO)(CO)CO`, with “inactive”; and `CCCCC=O`, with “inactive”. On to `Fc1ccccc1-c1ccccc1`, for which the outcome was inactive.

As to `c1ccc(CCCc2ccccn2)cc1`, the call was inactive. Take `[O-][N+](=Nc1ccccc1)c1ccccc1`: the outcome was inactive.

For `CC(C)(C)C(=O)/C=C/c1ccc(Cl)cc1`, the result was inactive. On to `CC1(C)SC(C)(C)SC(C)(C)S1`, for which the molecule was classed as inactive.

As to `CCOC(=O)[C@H](CCc1ccccc1)N[C@@H](C)C(=O)N1CCC[C@H]1C(=O)O`, the molecule was called inactive. In the case of `CCn1c(=O)c2c(nc(/C=C/c3ccc(OC)c(OC)c3)n2C)n(CC)c1=O`, the result was inactive.

As for `CC/C=C\C#N`, the result was inactive. For `C1COCCO1`, the call was inactive. Consider `CCCCCCC(CCCCCCCCCCC(=O)OCC(COC(C)=O)OC(C)=O)OC(C)=O` (stereo not given), for which the outcome was inactive. `Nc1ccc2cc(S(=O)(=O)O)ccc2c1`: the molecule was called inactive. Still for that read-out and setting: with `CN(C)C(=O)Nc1ccccc1` the entry was “inactive”; with `CC(=O)NC(Cc1ccccc1)C(=O)O` (stereo not given), “inactive”.
